Screens from PubChem BioAssay.
D1 antagonist – human D1 dopamine receptor antagonism. P21728. HEK293 TREx D1 cells, calcium flux, dopamine EC80; stronger effect = lower value. activity change, negative = inhibition, % at 10 µM. actives 3.2% (n = 360,000). AID 504652; in the data active = activity change below about -30%
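Tetracycline-induced HEK293 Trex D1 cells, force-coupled to calcium, dye-loaded; compounds added and read 180 s, then EC80 dopamine added and calcium flux tracked kinetically another 180 s.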
DRD3 agonist – D3 dopamine receptor (human) agonism. P35462. D3R DiscoveRx beta-arrestin cells, luminescence, 90 min. max activation, %. actives 0.58% (n = 410,000). AID 652048; in the data active = max activation above about 30%
Target sequence (P35462 whole entry, looked up): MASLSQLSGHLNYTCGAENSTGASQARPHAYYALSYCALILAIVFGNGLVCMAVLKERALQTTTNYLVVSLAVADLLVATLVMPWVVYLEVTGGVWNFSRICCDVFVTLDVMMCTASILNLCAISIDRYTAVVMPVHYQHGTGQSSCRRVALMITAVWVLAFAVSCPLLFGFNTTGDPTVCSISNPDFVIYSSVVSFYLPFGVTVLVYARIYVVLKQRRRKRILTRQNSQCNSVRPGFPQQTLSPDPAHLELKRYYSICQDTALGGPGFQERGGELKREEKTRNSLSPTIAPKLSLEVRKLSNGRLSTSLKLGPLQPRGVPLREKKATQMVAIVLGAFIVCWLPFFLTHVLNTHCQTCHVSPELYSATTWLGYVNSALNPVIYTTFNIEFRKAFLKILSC
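Agonist-mode cell screen: cells plated at 1500/well and incubated overnight at 37 °C, then exposed to library compounds for 90 min at 37 °C. Detection reagent was added for 30–60 min at room temperature, and luminescence was read.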
D1 potentiator – potentiators of human D1 dopamine receptor | P21728 | HEK293 TREx D1 cells, calcium flux, dopamine EC20 potentiation | potentiation, % at 10 µM | actives 0.036% (n = 360,000); in the data active = potentiation above about 30%
D1 agonist – human D1 receptor agonism. P21728. HEK293 T-REx D1 cells, calcium flux, agonist mode. activation, % at 2 µM. actives 1% (n = 360,000). AID 504660; in the data active = activation above about 30%
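Agonism was scored from calcium flux recorded over 180 s (1 read/s) after pintool compound addition, following a 10-cycle baseline. Cells were inducible force-coupled HEK293 TREx D1, plated overnight at 30 C and loaded with no-wash calcium dye.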
D3 antag – D3 dopamine receptor (human) antagonism; D3R cells, DiscoveRx beta-arrestin luminescence, antagonist mode; stronger effect = lower value; max response, negative = inhibition, %; actives 2.5% (n = 360,000); AID 652054; in the data active = max response below about -50%; inconclusive = no clear call, values can overlap the other calls
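Cells expressing the human receptor were seeded at 1500 cells/well, incubated overnight at 37 degrees C in 5% CO2, then exposed to library compounds with dopamine controls for 90 minutes at 37 degrees C before luminescent detection.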
Large screens that a line does not name were inactive; ! = repeats disagree. Most compounds without a hit are left out; they make up all but 6% or so of the library.

O=C(COC(=O)c1cc[n+]([O-])cc1)Nc1ccc(Br)cc1	none
Cc1cc2c(c(=O)n1Cc1ccc3c(c1)OCO3)C(c1cccnc1)C(C#N)=C(N)O2 (stereo not drawn)	D1 antagonist -90
CCOC(=O)C1CCN(c2ncnc3c2cnn3-c2ccc(Cl)cc2)CC1	none
O=C(Nc1ccccc1)C1=C[C@@H](c2csc3ccccc23)C[C@@H](OCc2ccc(CO)cc2)O1	D3 antag -51.0
Nc1nc(SCc2ccccc2)sc1C(=O)N1CCCCC1	none (no result: D1 antagonist, D1 potentiator, D1 agonist)
COc1ccc(C2NCCc3c2[nH]c2ccccc32)cc1COc1ccc(F)cc1 (stereo not drawn)	D1 agonist 77.2
CC(C)CNC1CCS(=O)(=O)C1 (stereo not drawn)	none
CN1CCN(C(c2ccc(F)cc2)c2ccc3cccnc3c2O)CC1 (stereo not drawn)	none (no result: D1 antagonist, D1 potentiator, D1 agonist)
COc1ccccc1C(NC(C)=O)c1cc(Cl)c2cccnc2c1O (stereo not drawn)	D3 antag -54.3
CCOc1ccccc1NC(=O)NC1CCCc2ccccc21 (stereo not drawn)	D1 antagonist -33
CCCCOc1ccc(CNC(=O)c2cnc3sc(N4CCCCCC4)nn3c2=O)cc1	none (no result: D3 antag)
Cc1cc2c(cc1C)NC(c1c(C)n(C)n(-c3ccccc3)c1=O)C1=C(CC(C)(C)CC1=O)N2 (stereo not drawn)	D1 agonist 81, D3 antag -93
CC(C)(CO)NCc1cccc(OCc2ccc(Cl)cc2)c1	none
N#Cc1c2ccc(OCC(=O)NCc3ccco3)cc2n2ccccc12	none
Cc1cccc(Oc2nc3ccccn3c(=O)c2/C=C(\C#N)c2nc3ccccc3s2)c1C	none (no result: D3 antag)
CC(=O)c1cccc(NC(=O)CCCSc2ccccc2)c1	D1 antagonist -39 (no result: D1 potentiator)
COc1ccc(CNC(=O)c2ccc(-n3ccnc3)c3ccoc23)cc1OC	D3 antag -76.3 (no result: D1 antagonist, D1 potentiator, D1 agonist)
CCOc1ccc(-c2c(C)nn3c(-c4ccccc4)c(C(=O)NCCOC)cnc23)cc1OCC	none (no result: D3 antag)
COc1cc(/C=C2\S/C(=N/S(=O)(=O)c3ccccc3)NC2=O)c([N+](=O)[O-])cc1OC	D3 antag -87.6
O=C(O)c1ccc(-n2c(/C=C/c3ccccc3)nc3ccccc3c2=O)cc1	none
CCCCn1c(CN2CCN(c3cccc(Cl)c3)CC2)nc2c1c(=O)[nH]c(=O)n2C	none
CCCCCCCC/C=C\CCCCCCCC(=O)NCCc1ccc(O)c(O)c1	DRD3 agonist 211
Cc1ccc(NC(=O)c2nc[nH]c2C(=O)NCCCCNC(=O)c2[nH]cnc2C(=O)Nc2ccc(C)cc2)cc1	DRD3 agonist 42 (no result: D1 antagonist, D1 potentiator, D1 agonist)
Cc1cccc(CCN(C(=O)c2snc(C(N)=O)c2N)C(C(=O)NCC2CCCO2)c2ccc(F)cc2)c1 (stereo not drawn)	none
CC(C)C(NC(=O)c1ccccc1Cl)C(=O)OCc1nc2scc(-c3ccccc3Cl)c2c(=O)[nH]1 (stereo not drawn)	none
CCCCCn1nnnc1C1(C)CCC(=O)N1Cc1ccco1 (stereo not drawn)	none (no result: D1 antagonist, D1 potentiator, D1 agonist)
O=C(CCn1c(=O)c2ccccc2n(Cc2cccc(F)c2)c1=O)NCc1ccc2c(c1)OCO2	none (no result: D3 antag)
Cc1cccc(N2CCN(C(=O)c3ccc4nc[nH]c4c3)CC2)c1C	D1 antagonist -46
COc1ccc(NC(=O)CSc2nnnn2-c2ccc(OC)cc2)cc1	D1 antagonist -80
O=S(=O)(Nc1ccc(O)c(NS(=O)(=O)c2ccccc2)c1)c1ccccc1	none
Cc1cccc(C)c1NC(=O)c1ccc2sc([C@@H]3O[C@H](CO)[C@H](O)[C@H](O)[C@H]3O)nc2c1	D3 antag -52 (no result: D1 antagonist, D1 potentiator, D1 agonist)
Cc1ccnc(N/C=C(\C#N)c2nc(-c3cccc(Br)c3)cs2)c1	D1 antagonist -35.8, D1 agonist 160.1
O=S(=O)(/C(=C\c1ccc(C(F)(F)F)cc1)c1nc2ccccc2[nH]1)c1ccccc1	D3 antag -93 (no result: D1 antagonist, D1 potentiator, D1 agonist)
COc1ccccc1NC(=O)CSc1ncn[nH]1	none
Cc1ccc(OCC(=O)Nc2cccc(OCc3cc(=O)n4cccc(C)c4n3)c2)cc1C	none (no result: D3 antag)
COc1nc(N/N=C/c2ccc(-c3ccccc3[N+](=O)[O-])o2)nc(N2CCOCC2)n1	none
Cc1ccc(CCNS(=O)(=O)c2cnc[nH]2)cc1	D3 antag -66
COCCNC(=O)c1ccc(CN2CCC(Cc3ccccc3)CC2)cc1	D1 antagonist -31
CCN(CC)S(=O)(=O)c1cccc(NC(=O)COc2ncnc3sccc23)c1	D3 antag -63
CCOC(=O)CSc1nnc(CNC(=O)c2ccc(S(=O)(=O)N3CCCC3)cc2)n1C	D1 agonist 54
Cc1cc(C)nc(Nc2n[nH]c(COc3ccc(Cl)cc3)n2)n1	D1 agonist 34
Cc1c(N/N=C(\C#N)C(=O)c2ccccc2)c(=O)n(-c2ccccc2)n1C	D3 antag -68
CCCOC(=O)C1[C@H]2C(=O)N(Cc3ccco3)C[C@]23C=C[C@H]1O3 (stereo partly drawn)	D1 antagonist -61
CC1CCCCC12NC(=O)N(CC(=O)N1CCN(S(=O)(=O)c3cccs3)CC1)C2=O (stereo not drawn)	none
CC1CC(C)CN(CCCSc2ccccc2)C1 (stereo not drawn)	D3 antag -51
Cc1ccc(C(=O)O)cc1-c1ccc(/C=C2\SC(=O)N(CC(=O)Nc3ccccc3)C2=O)o1	none
O=C(CCCCCCCC(=O)c1ccccc1)c1ccccc1	none
COc1ccc(NC(=O)/C(Cl)=C(/Cl)S(=O)(=O)Cc2ccc(C)cc2)cn1	D3 antag -77
COCc1ccc(C(=O)N2CCCC(C(=O)c3ccc(SC)cc3)C2)s1 (stereo not drawn)	D1 antagonist -36
COc1cccc(NC(=O)CSc2nc(O)c(C/C=C/c3ccccc3)c(=O)[nH]2)c1	none (no result: D3 antag)
Cc1ccc(C)c(Nc2nc(-c3ccccc3)c3cc(Br)ccc3n2)c1	none (no result: D3 antag)
O=C(Nc1ccc(O)cc1)C1CC=CCC1 (stereo not drawn)	D1 antagonist -100
CC1(c2ccccc2)NC(=O)N(CC(=O)Nc2ccc(S(=O)(=O)NC3=NCCCCC3)cc2)C1=O (stereo not drawn)	none (no result: D1 antagonist, D1 potentiator, D1 agonist)
CCOC(=O)N1CCN(c2nc(-c3ccco3)cc(C(F)(F)F)n2)CC1	none
CC(=O)c1ccc(S(=O)(=O)N2CCN(C(=O)c3ccc(N)c([N+](=O)[O-])c3)CC2)cc1	none
CCCNC(=O)Cn1nc(-c2ccccc2OC)ccc1=O	D3 antag inconclusive (no result: D1 antagonist, D1 potentiator, D1 agonist)
CCc1ccc(NC(=O)c2ccccc2SC)cc1	DRD3 agonist 30
CC1CCCN(CCCNC(=O)c2nn(C)c3c2CSc2ccccc2-3)C1 (stereo not drawn)	D3 antag -66
COc1ccccc1CNc1ncnc2onc(-c3ccc(Cl)cc3)c12	none (no result: D3 antag)
CCN1CCN(CCCNC(=O)C2CCCN(c3nc4c(C)cc(C)cc4s3)C2)CC1 (stereo not drawn)	D1 antagonist -35.0
N#CC(C#N)=C1C=CC=CN1/C(=C\c1ccco1)C(=O)c1ccccc1	D1 antagonist -75, D3 antag -106
O=S(=O)(NCc1ccc(Cl)cc1)c1cnc[nH]1	none
COc1ccc(-n2ncc3c(SCC(=O)OC(C)C)ncnc32)cc1	none (no result: D1 antagonist, D1 potentiator, D1 agonist)
CCOC(=O)C1CCN(Cc2cccc(OC)c2)CC1	none
O=C1Oc2ccccc2C(=O)/C1=C/N1CCN(c2ccccc2F)CC1	D3 antag -59
